Results on 40 sequences are retold here after publication PMC7862700, “An all-to-all approach to the identification of sequence-specific readers for epigenetic DNA modifications on cytosine”.

The first assay deals with T1, SPDEF (Homo sapiens, UniProt O95238 1-335).
T1 sequence: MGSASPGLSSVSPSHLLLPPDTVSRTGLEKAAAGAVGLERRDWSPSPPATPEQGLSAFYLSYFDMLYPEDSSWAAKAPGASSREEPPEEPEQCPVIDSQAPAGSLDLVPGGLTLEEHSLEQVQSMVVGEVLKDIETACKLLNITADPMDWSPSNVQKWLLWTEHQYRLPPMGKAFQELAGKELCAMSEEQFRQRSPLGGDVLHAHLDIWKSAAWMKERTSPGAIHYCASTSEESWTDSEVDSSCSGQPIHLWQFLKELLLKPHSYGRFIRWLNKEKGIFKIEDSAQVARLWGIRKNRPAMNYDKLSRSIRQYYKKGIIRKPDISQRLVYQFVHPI
The assay is described as follows: DAPPL (digital affinity profiling via proximity ligation, sequencing); 10 mM Tris-HCl pH 7.5, 50 mM NaCl, 1 mM DTT, 4% glycerol, room temperature, 30 min; GST-TFs on glutathione beads, 16-mer random dsDNA library, 0.1% formaldehyde crosslink after washing; high values mean tight binding. The note with it: protein: recombinant; tags: N-terminal GST; dsDNA, one strand shown. Summed up:
(§1)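 A tag-only sample was pooled with DNA-barcoded human transcription factors that had been expressed in yeast as GST fusions and captured on glutathione beads. The pools were incubated for 30 min at room temperature with 200 nmole of a random double-stranded 16-mer DNA library in Tris/NaCl/DTT/glycerol buffer, then washed, crosslinked with 0.1% formaldehyde, proximity-ligated (BsaI/T4 ligase, 1 h, 37 °C), PCR-amplified and sequenced on an Illumina NextSeq500. Binding signal is each hexamer's read frequency for a factor divided by its frequency for the tag-only sample.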
Take CTCCTT: the binding signal was 1.64 fold enrichment (6-mer frequency, TF over GST control).
Take CTGTAT: the binding signal was 1.44 fold enrichment (6-mer frequency, TF over GST control).
On the same count and under the same terms, in the case of ATGCTC it was 1.43 fold enrichment (6-mer frequency, TF over GST control); in that of CTATAT, 1.51 fold enrichment (6-mer frequency, TF over GST control).
On to CTCCAA, for which the binding signal was 1.33 fold enrichment (6-mer frequency, TF over GST control).
Same read-out and setting: in the case of CTCAAT it was 1.21 fold enrichment (6-mer frequency, TF over GST control).
The same measure, in the same setting: in the case of CCTAAT it was 1.36 fold enrichment (6-mer frequency, TF over GST control).
Same read-out and setting: the value for CTGGCT was 1.23 fold enrichment (6-mer frequency, TF over GST control); that for TATTTG was 1.32 fold enrichment (6-mer frequency, TF over GST control).
Regarding CTTCGA, the binding signal was 1.3 fold enrichment (6-mer frequency, TF over GST control).
Same read-out and setting: the value for ACTATG was 1.28 fold enrichment (6-mer frequency, TF over GST control); that for TAAACT was 1.01 fold enrichment (6-mer frequency, TF over GST control).
As to ATTCAC, the binding signal is 1.21 fold enrichment (6-mer frequency, TF over GST control).
Same read-out and setting: in the case of CTACAC it was 1.39 fold enrichment (6-mer frequency, TF over GST control).
Still for that read-out and setting: the value for GTATTT was 1.64 fold enrichment (6-mer frequency, TF over GST control); that for AATTTC was 1.59 fold enrichment (6-mer frequency, TF over GST control); that for TTTCAC was 1.33 fold enrichment (6-mer frequency, TF over GST control).
On the same count and under the same terms, the value for CTCGTC was 1.35 fold enrichment (6-mer frequency, TF over GST control); that for CCTTCT was 1.84 fold enrichment (6-mer frequency, TF over GST control); that for TTACGG was 1.32 fold enrichment (6-mer frequency, TF over GST control).

For the next assay, the target named is T2, ETV7 (Homo sapiens, UniProt Q9Y603 1-341).
T2 sequence: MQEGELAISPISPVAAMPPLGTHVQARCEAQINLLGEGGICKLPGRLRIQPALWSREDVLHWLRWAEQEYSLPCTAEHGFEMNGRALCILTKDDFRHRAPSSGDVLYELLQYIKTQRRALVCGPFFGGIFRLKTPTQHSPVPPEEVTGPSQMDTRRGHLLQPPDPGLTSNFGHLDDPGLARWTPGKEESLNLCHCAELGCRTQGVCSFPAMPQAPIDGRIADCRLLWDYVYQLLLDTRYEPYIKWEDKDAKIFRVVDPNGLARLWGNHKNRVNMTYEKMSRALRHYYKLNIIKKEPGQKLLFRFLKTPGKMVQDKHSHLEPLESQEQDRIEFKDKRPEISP
The description is as above. The note with it: protein: recombinant; tags: N-terminal GST; dsDNA, one strand shown. Summed up: as §1
Consider TTCCCG, for which the binding signal is 1.88 fold enrichment (6-mer frequency, TF over GST control).
Turning to CTTCCT, the binding signal is 2.76 fold enrichment (6-mer frequency, TF over GST control).
In the case of TTGAAA, the binding signal was 1.19 fold enrichment (6-mer frequency, TF over GST control).
On the same count and under the same terms, in the case of TACTCT it was 1.33 fold enrichment (6-mer frequency, TF over GST control); in that of TCCTCA, 1.38 fold enrichment (6-mer frequency, TF over GST control).
CCTCCC: the binding signal was 1.44 fold enrichment (6-mer frequency, TF over GST control).
On the same count and under the same terms, in the case of TGGTTT it was 1.44 fold enrichment (6-mer frequency, TF over GST control).
Consider ATGAAC, for which the binding signal was 1.2 fold enrichment (6-mer frequency, TF over GST control).
With AACCTG, the binding signal is 1.21 fold enrichment (6-mer frequency, TF over GST control).
Same read-out and setting: in the case of ACAGCT it was 1.21 fold enrichment (6-mer frequency, TF over GST control); in that of AAATCA, 1.16 fold enrichment (6-mer frequency, TF over GST control); in that of TGGACT, 1.19 fold enrichment (6-mer frequency, TF over GST control).
For TGAACT, the binding signal was 1.21 fold enrichment (6-mer frequency, TF over GST control).
Turning to AATCCC, the binding signal is 1.23 fold enrichment (6-mer frequency, TF over GST control).
On the same count and under the same terms, the value for TAAAGT was 1.25 fold enrichment (6-mer frequency, TF over GST control); that for CCTGGA was 1.34 fold enrichment (6-mer frequency, TF over GST control); that for AAACCA was 1.2 fold enrichment (6-mer frequency, TF over GST control).
Same read-out and setting: the value for CTGTCT was 1.53 fold enrichment (6-mer frequency, TF over GST control); that for GCTCCA was 1.19 fold enrichment (6-mer frequency, TF over GST control).
The same measure, in the same setting: the value for CTTGGG was 1.3 fold enrichment (6-mer frequency, TF over GST control).
Turning to CTCCTT, the binding signal was 1.75 fold enrichment (6-mer frequency, TF over GST control).
CTGTAT: the binding signal was 1.25 fold enrichment (6-mer frequency, TF over GST control).
For ATGCTC, the binding signal is 1.37 fold enrichment (6-mer frequency, TF over GST control).
Same read-out and setting: in the case of CTATAT it was 1.41 fold enrichment (6-mer frequency, TF over GST control).
On the same count and under the same terms, the value for CTCCAA was 1.52 fold enrichment (6-mer frequency, TF over GST control).
In the case of CTCAAT, the binding signal is 1.16 fold enrichment (6-mer frequency, TF over GST control).
On the same count and under the same terms, the value for CCTAAT was 1.31 fold enrichment (6-mer frequency, TF over GST control).
On to CTGGCT, for which the binding signal was 1.38 fold enrichment (6-mer frequency, TF over GST control).
The same measure, in the same setting: in the case of TATTTG it was 1.52 fold enrichment (6-mer frequency, TF over GST control); in that of CTTCGA, 1.44 fold enrichment (6-mer frequency, TF over GST control); in that of ACTATG, 1.18 fold enrichment (6-mer frequency, TF over GST control).
On the same count and under the same terms, the value for TAAACT was 1.04 fold enrichment (6-mer frequency, TF over GST control); that for ATTCAC was 1.24 fold enrichment (6-mer frequency, TF over GST control); that for CTACAC was 1.25 fold enrichment (6-mer frequency, TF over GST control).
GTATTT: the binding signal is 1.73 fold enrichment (6-mer frequency, TF over GST control).
Still for that read-out and setting: the value for AATTTC was 1.74 fold enrichment (6-mer frequency, TF over GST control).
Still for that read-out and setting: the value for TTTCAC was 1.4 fold enrichment (6-mer frequency, TF over GST control).
The same measure, in the same setting: the value for CTCGTC was 1.46 fold enrichment (6-mer frequency, TF over GST control).
Turning to CCTTCT, the binding signal is 1.45 fold enrichment (6-mer frequency, TF over GST control).
The same measure, in the same setting: in the case of TTACGG it was 1.16 fold enrichment (6-mer frequency, TF over GST control).

The next assay deals with T3, ELF5 (Homo sapiens, UniProt Q9UKW6-2 1-255).
T3 sequence: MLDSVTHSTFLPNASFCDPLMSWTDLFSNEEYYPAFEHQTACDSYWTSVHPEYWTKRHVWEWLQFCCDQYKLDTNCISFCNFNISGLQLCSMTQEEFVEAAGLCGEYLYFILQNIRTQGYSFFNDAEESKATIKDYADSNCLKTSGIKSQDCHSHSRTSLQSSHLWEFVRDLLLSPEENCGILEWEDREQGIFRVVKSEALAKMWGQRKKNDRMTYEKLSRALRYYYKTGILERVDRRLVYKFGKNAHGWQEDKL
The description is as above. The note with it: protein: recombinant; tags: N-terminal GST; dsDNA, one strand shown. Summed up: as §1
As to TTCCCG, the binding signal is 2.91 fold enrichment (6-mer frequency, TF over GST control).
Same read-out and setting: the value for CTTCCT was 5.89 fold enrichment (6-mer frequency, TF over GST control).
On the same count and under the same terms, in the case of TTGAAA it was 1.03 fold enrichment (6-mer frequency, TF over GST control).
In the case of TACTCT, the binding signal is 1.38 fold enrichment (6-mer frequency, TF over GST control).
The same measure, in the same setting: in the case of TCCTCA it was 2.13 fold enrichment (6-mer frequency, TF over GST control); in that of CCTCCC, 1.49 fold enrichment (6-mer frequency, TF over GST control).
The same measure, in the same setting: the value for TGGTTT was 1.54 fold enrichment (6-mer frequency, TF over GST control).
Still for that read-out and setting: in the case of ATGAAC it was 1.29 fold enrichment (6-mer frequency, TF over GST control); in that of AACCTG, 1.16 fold enrichment (6-mer frequency, TF over GST control).
ACAGCT: the binding signal is 1.12 fold enrichment (6-mer frequency, TF over GST control).
Same read-out and setting: the value for AAATCA was 1.22 fold enrichment (6-mer frequency, TF over GST control); that for TGGACT was 1.22 fold enrichment (6-mer frequency, TF over GST control); that for TGAACT was 1.23 fold enrichment (6-mer frequency, TF over GST control).
Still for that read-out and setting: in the case of AATCCC it was 1.4 fold enrichment (6-mer frequency, TF over GST control).
Same read-out and setting: the value for TAAAGT was 1.17 fold enrichment (6-mer frequency, TF over GST control).
With CCTGGA, the binding signal is 1.74 fold enrichment (6-mer frequency, TF over GST control).
Still for that read-out and setting: in the case of AAACCA it was 1.13 fold enrichment (6-mer frequency, TF over GST control); in that of CTGTCT, 1.28 fold enrichment (6-mer frequency, TF over GST control); in that of GCTCCA, 1.09 fold enrichment (6-mer frequency, TF over GST control).
On the same count and under the same terms, the value for CTTGGG was 1.19 fold enrichment (6-mer frequency, TF over GST control); that for CTCCTT was 1.89 fold enrichment (6-mer frequency, TF over GST control).
The same measure, in the same setting: the value for CTGTAT was 1.34 fold enrichment (6-mer frequency, TF over GST control).
With ATGCTC, the binding signal was 1.38 fold enrichment (6-mer frequency, TF over GST control).
The same measure, in the same setting: in the case of CTATAT it was 1.4 fold enrichment (6-mer frequency, TF over GST control).
Still for that read-out and setting: the value for CTCCAA was 1.23 fold enrichment (6-mer frequency, TF over GST control); that for CTCAAT was 1.27 fold enrichment (6-mer frequency, TF over GST control); that for CCTAAT was 1.25 fold enrichment (6-mer frequency, TF over GST control).
The same measure, in the same setting: the value for CTGGCT was 1.19 fold enrichment (6-mer frequency, TF over GST control); that for TATTTG was 1.4 fold enrichment (6-mer frequency, TF over GST control); that for CTTCGA was 1.27 fold enrichment (6-mer frequency, TF over GST control).
With ACTATG, the binding signal was 1.16 fold enrichment (6-mer frequency, TF over GST control).
The same measure, in the same setting: the value for TAAACT was 1.16 fold enrichment (6-mer frequency, TF over GST control).
As for ATTCAC, the binding signal is 1.19 fold enrichment (6-mer frequency, TF over GST control).
Take CTACAC: the binding signal was 1.36 fold enrichment (6-mer frequency, TF over GST control).
Still for that read-out and setting: in the case of GTATTT it was 1.62 fold enrichment (6-mer frequency, TF over GST control); in that of AATTTC, 2.31 fold enrichment (6-mer frequency, TF over GST control); in that of TTTCAC, 1.42 fold enrichment (6-mer frequency, TF over GST control).
The same measure, in the same setting: in the case of CTCGTC it was 1.32 fold enrichment (6-mer frequency, TF over GST control); in that of CCTTCT, 1.86 fold enrichment (6-mer frequency, TF over GST control).
Take TTACGG: the binding signal was 1.32 fold enrichment (6-mer frequency, TF over GST control).
